HT1080NT lethal: kills 2HG-producing HT-1080-NT fibrosarcoma cells | Potency, µM (top dose mostly 46.1 µM), most hits filed as cytotoxic | AID 686970 | HT-1080-NT fibrosarcoma viability, CellTiter-Glo ATP luminescence, 48 h | hit rate 1.6% among 360,000;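 note: NT is the 2HG producing partner of a matched IDH1 knockdown line; nearly all actives have a fitted effect of over 55% in size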
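A 48-hour cytotoxicity screen used HT-1080-NT cells plated 2 hours before compound delivery. ATP-based CellTiter-Glo luminescence measured viability, normalized to DMSO and no-cell controls.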
SW480 rerep: inducers of DNA re-replication in SW480 colon cancer cells | SW480 DNA re-replication, Hoechst DNA content imaging, 48 h | Potency, µM (highest dose often 46.1 µM), most hits filed as activators | hit rate 1.8% among 340,000; note: nearly all actives have a fitted effect of over 55% in size
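Per well, 250 cells were exposed to pinned compound for 48 hr. Nuclear DNA was visualised with Hoechst (40 min, 37 C) and total object intensity recorded by fluorescence scanning.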
KB-3-1 cytotox: kills parental KB-3-1 adenocarcinoma cells | KB-3-1 viability, CellTiter-Glo ATP luminescence, 72 h | Potency, µM (series often up to 46.1 µM), actives largely listed as cytotoxic | hit rate 1.4% among 400,000; note: nearly all actives have a fitted effect of over 60% in size
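Screening of KB-3-1 cells (DMEM, 10% FBS, phenol-red free) ran from lowest to highest compound concentration; after 72 h at 37 °C viability was read luminescently and curves fitted.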
MCF10A rerep: induces DNA re-replication in MCF 10a normal breast cells | MCF 10A DNA re-replication, Hoechst nuclear intensity, 48 h | Potency, µM (series often up to 46.1 µM), hits mostly activators | hit rate 2.9% among 350,000; note: nearly all actives have a fitted effect of over 50% in size
HT1080 IDH1KD tx: HT-1080 IDH1 knockdown cell toxicity (counter line); HT-1080 IDH1 knockdown viability, ATP luminescence, 48 h; Potency, µM (titrated, usually from 46.1 µM), actives largely listed as cytotoxic; hit rate 2% among 360,000; AID 686971
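Assay cells: HT-1080 with IDH1 knockdown, 750 per well, RPMI/5% FBS. Exposure: 48 h at 37 °C following 2 h pre-incubation. Read: CellTiter-Glo luminescence; fitted concentration-response, curve class assigned.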
KB-V1 cytotox: KB-V1 MDR subline cytotoxicity. KB-V1 MDR cells viability, CellTiter-Glo, 72 h. Potency, µM (titrated, usually from 46.1 µM), most hits filed as cytotoxic. hit rate 3.4% among 400,000. AID 1347076; note: nearly all actives have a fitted effect of over 60% in size
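Drug-selected KB-V1 cells, grown in DMEM lacking phenol red with 10% FBS, receive compound titrations; after three days at 37 degrees C, surviving cell ATP is quantified by CellTiter-Glo luminescence and responses normalized and curve-fitted.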
A number is an active result; n = inactive; u = inconclusive; x = no result given. Most compounds without a hit are left out; they make up all but 8% or so of the library. Calls come from the whole dose curve; as a rule, active = well fitted curve in the direction sought with a large enough effect; inconclusive = small, poorly fitted or top-dose-only effect, or another doubt; inactive = no such curve, though single readings can be large; an effect the other way counts as inactive or inconclusive.

SMILES	HT1080NT lethal	SW480 rerep	KB-3-1 cytotox	MCF10A rerep	HT1080 IDH1KD tx	KB-V1 cytotox
COc1ccc(OC)c(NC(=O)c2csc(Cl)c2OC)c1	n	u	n	u	n	n
Cc1cccc(OCCOC(=O)c2c(-c3ccccc3)noc2C)c1	u	8.2µM	u	18µM	u	u
O=C(O)c1cc(-c2ccc3c(c2)OCO3)nc2ccccc12	n	n	n	n	n	n
Cc1ccc(-n2nc(C(=O)Nc3ccc(F)cc3Cl)c(=O)n(C)c2=O)cc1	x	x	n	x	x	n
CC(NC(=O)c1cc(-c2ccc3c(c2)OCO3)nc2ccccc12)C(C)(C)C (stereo not given)	n	n	n	u	n	16µM
Cc1ccc(Oc2nc3ccccn3c(=O)c2/C=C(\C#N)C(=O)NC2CCS(=O)(=O)C2)cc1 (stereo not given)	n	u	n	8.2µM	n	n
Cc1ccc(/C=N/NC(=O)c2ccoc2C)o1	n	n	n	n	n	u
CCOc1c(Br)cc(CNCc2cccs2)cc1OC	n	n	n	n	n	n
CC(C)(C)C(=O)NC(c1ccccc1)c1c(O)ccc2ccccc12 (stereo not given)	n	n	n	n	n	n
CCCCN(C)CCCNC(=O)Cn1ncc2c3ccccc3n(Cc3cccc(Cl)c3)c2c1=O	x	x	n	x	x	n
COc1ccc(-c2cn3c(C)c(C(=O)Nc4cccc(C)n4)sc3n2)cc1	n	n	n	u	n	21µM
CC(C)(C)OC(=O)N/N=C/c1cc(N=Nc2ccccc2)ccc1O	n	n	u	u	u	n
COc1cc(N2N=C(c3ccccc3)CC2c2ccccc2)c(C=O)cc1C=O (stereo not given)	n	n	u	u	n	u
Nc1nonc1C(=O)NCCNCc1ccccc1F	x	x	n	x	x	n
COc1ccc(-c2cc(C(=O)OCC(=O)Nc3ccc4c(c3)OCO4)c3ccccc3n2)cc1	n	n	n	n	n	n
COC(=O)c1sccc1-c1ccc(C(=O)Nc2cccnc2)o1	n	n	n	u	n	5.8µM
Cc1cc(C)cc(OCC(=O)Nc2cccc(-c3nnc(-c4ccco4)o3)c2)c1	n	n	n	n	n	15µM
Cc1cc(=O)oc2cc3c(cc12)OCCN3	n	u	n	8.2µM	n	n
O=C(NCCc1c[nH]c2ccccc12)/C(=C/c1ccco1)NC(=O)c1ccco1	n	n	n	n	n	n
CCOC(=O)N1CCC(N2CCCC(CO)(Cc3ccccc3C)C2)CC1 (stereo not given)	n	n	n	n	n	n
Cc1cc(NC(=O)CSc2nnnn2C)n(-c2ccccc2)n1	n	4.1µM	n	6.5µM	n	n
O=[N+]([O-])c1ccc(-c2ccc(/C=N/Nc3nc(N4CCCC4)nc(N4CCCC4)n3)o2)cc1	n	u	n	u	n	n
N#CCOc1ccccc1/C=C/c1nc2ccccc2c(=O)[nH]1	n	13µM	n	n	n	n
O=C(NCCC1CCCCN1S(=O)(=O)c1ccccc1)C(=O)NC1CC1 (stereo not given)	n	n	n	n	n	n
O=C(CCc1ccccc1)Nc1cc2c(cc1Cl)OCCO2	n	n	n	n	n	20.6µM
NS(=O)(=O)c1ccc(N2N=C(c3ccccc3)CC2c2cccc(F)c2)cc1 (stereo not given)	n	4.1µM	u	2.6µM	n	u
CCOc1cc(CNCCO)cc(Br)c1OCc1ccccc1	21µM	u	u	n	u	u
Cc1ccc(/C=C/c2nc3ccccc3c(=O)[nH]2)cc1	n	u	n	u	n	n
O=C1C(Cl)=C(NCc2ccco2)C(=O)c2ccccc21	u	u	u	u	16.4µM	u
O=C(Nc1cc2c(cc1Br)OCCCO2)c1ccccc1	n	n	n	n	n	20.6µM
